Results taken from PMC7862700, “An all-to-all approach to the identification of sequence-specific readers for epigenetic DNA modifications on cytosine”.

What was measured:
Test in all cases: DAPPL (digital affinity profiling via proximity ligation, sequencing); 10 mM Tris-HCl pH 7.5, 50 mM NaCl, 1 mM DTT, 4% glycerol, room temperature, 30 min; GST-TFs on glutathione beads, 16-mer random dsDNA library, 0.1% formaldehyde crosslink after washing; high values mean tight binding
Settings in all cases: protein: recombinant; tags: N-terminal GST; dsDNA, one strand shown
FLI1 = molecular target: T1, FLI1 (Homo sapiens, UniProt Q01543 1-452)
T1 sequence: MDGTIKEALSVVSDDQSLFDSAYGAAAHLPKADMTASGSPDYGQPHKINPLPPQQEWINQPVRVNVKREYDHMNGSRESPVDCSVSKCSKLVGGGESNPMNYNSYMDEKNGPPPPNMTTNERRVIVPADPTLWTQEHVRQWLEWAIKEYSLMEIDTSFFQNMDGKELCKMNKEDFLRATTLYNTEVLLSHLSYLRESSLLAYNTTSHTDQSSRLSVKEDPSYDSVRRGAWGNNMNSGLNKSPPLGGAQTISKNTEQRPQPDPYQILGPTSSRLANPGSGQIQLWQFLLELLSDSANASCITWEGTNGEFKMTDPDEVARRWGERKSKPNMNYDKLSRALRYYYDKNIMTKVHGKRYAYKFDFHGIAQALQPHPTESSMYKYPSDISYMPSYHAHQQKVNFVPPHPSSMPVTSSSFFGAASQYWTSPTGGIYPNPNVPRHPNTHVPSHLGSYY
How it was run: (§1)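 Yeast served to express human transcription factors as GST fusions, which were then captured on glutathione beads and labelled with DNA barcodes. Pooled with a tag-only sample, they were incubated with 200 nmole of a 16-mer random double-stranded DNA library for 30 min at room temperature in Tris/NaCl/DTT/glycerol buffer, washed, crosslinked with 0.1% formaldehyde, ligated by proximity, amplified by PCR and sequenced. Dividing each hexamer's read frequency for a factor by its frequency for the tag-only sample gives the binding signal.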

ELK1 = molecular target: T2, ELK1 (Homo sapiens, UniProt P19419 1-428)
T2 sequence: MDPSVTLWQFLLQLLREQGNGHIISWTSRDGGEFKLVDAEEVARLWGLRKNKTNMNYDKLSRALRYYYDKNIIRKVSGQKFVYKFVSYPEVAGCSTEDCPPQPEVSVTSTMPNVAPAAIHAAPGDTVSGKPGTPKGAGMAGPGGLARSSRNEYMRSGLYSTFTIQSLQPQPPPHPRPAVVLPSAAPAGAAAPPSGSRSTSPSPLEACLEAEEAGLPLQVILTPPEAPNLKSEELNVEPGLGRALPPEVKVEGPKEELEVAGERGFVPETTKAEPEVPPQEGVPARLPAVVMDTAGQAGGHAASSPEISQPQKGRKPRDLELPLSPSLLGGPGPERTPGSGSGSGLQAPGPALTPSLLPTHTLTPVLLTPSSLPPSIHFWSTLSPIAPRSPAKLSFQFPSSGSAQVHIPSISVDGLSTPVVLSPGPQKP
How it was run: as §1

ELF1 = ELF1 (Homo sapiens, UniProt P32519 1-619)
How it was run: as §1

EHF = molecular target: T3, EHF (Homo sapiens, UniProt Q9NZC4 1-300)
T3 sequence: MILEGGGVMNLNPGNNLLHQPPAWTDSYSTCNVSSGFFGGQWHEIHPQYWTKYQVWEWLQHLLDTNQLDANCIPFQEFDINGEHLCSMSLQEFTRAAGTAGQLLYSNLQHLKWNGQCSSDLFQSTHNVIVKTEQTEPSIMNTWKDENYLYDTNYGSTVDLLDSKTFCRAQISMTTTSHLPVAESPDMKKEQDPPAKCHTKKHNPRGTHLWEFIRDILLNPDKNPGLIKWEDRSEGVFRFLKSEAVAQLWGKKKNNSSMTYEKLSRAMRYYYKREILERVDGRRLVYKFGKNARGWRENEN
How it was run: as §1

SPIB = SPIB (Homo sapiens, UniProt Q01892 1-262)
How it was run: as §1

ELK3 = molecular target: T4, ELK3 (Homo sapiens, UniProt P41970 1-407)
T4 sequence: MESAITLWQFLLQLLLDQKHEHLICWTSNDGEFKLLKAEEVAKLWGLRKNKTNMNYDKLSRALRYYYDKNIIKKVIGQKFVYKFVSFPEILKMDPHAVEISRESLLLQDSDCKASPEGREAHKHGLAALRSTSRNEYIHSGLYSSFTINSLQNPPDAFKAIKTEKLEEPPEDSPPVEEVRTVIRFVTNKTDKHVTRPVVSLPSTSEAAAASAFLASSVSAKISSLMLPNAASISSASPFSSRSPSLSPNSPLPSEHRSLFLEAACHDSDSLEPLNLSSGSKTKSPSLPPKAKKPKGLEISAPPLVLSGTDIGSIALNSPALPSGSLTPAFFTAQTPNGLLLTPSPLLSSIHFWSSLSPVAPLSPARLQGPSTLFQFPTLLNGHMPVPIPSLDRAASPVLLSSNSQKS
How it was run: as §1

GABPA = molecular target: T5, GABPA (Homo sapiens, UniProt Q06546 1-454)
T5 sequence: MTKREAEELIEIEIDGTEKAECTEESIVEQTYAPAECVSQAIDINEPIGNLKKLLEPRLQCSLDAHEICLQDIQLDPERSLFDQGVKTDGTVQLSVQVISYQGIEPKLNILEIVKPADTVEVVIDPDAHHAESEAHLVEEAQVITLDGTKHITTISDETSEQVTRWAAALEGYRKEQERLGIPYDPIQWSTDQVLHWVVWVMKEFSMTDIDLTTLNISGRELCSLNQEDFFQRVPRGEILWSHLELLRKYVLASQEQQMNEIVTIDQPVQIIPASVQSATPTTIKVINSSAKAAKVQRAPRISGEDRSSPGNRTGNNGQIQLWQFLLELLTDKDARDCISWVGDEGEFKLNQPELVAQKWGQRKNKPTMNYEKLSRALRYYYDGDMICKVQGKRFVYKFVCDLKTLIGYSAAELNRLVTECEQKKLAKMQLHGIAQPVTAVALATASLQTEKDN
How it was run: as §1

ERG = molecular target: T6, ERG (Homo sapiens, UniProt P11308 1-479)
T6 sequence: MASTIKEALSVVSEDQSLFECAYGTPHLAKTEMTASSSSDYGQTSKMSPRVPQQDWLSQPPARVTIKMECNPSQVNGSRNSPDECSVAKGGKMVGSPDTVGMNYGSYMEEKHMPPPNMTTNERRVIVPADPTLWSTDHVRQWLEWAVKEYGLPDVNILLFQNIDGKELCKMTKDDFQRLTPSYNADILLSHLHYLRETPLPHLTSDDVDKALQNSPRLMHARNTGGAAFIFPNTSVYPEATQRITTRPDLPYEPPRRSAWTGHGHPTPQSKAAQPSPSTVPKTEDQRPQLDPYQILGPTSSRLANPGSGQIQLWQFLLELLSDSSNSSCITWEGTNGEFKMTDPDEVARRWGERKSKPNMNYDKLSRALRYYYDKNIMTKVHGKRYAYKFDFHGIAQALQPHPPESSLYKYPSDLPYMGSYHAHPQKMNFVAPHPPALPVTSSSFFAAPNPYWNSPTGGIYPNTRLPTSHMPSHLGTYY
How it was run: as §1

SPI1 = SPI1 (Homo sapiens, UniProt P17947 1-270)
How it was run: as §1

Sequence of ELF1 (P32519 whole entry): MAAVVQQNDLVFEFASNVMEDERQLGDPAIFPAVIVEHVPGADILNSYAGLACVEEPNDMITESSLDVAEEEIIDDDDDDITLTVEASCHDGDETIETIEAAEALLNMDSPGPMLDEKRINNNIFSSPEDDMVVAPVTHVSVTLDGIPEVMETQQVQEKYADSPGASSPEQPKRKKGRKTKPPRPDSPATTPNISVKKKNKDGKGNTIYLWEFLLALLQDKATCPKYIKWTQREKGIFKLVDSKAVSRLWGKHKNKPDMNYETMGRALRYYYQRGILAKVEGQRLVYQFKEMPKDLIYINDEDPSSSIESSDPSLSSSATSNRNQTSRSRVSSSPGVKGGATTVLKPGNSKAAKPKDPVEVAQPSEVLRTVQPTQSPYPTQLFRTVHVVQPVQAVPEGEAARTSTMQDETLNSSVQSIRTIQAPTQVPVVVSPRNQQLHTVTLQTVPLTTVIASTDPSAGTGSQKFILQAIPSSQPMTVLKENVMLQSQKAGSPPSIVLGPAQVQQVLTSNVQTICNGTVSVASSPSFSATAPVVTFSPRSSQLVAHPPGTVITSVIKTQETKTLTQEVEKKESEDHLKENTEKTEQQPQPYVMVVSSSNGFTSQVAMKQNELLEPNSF
Sequence of SPIB (Q01892 whole entry): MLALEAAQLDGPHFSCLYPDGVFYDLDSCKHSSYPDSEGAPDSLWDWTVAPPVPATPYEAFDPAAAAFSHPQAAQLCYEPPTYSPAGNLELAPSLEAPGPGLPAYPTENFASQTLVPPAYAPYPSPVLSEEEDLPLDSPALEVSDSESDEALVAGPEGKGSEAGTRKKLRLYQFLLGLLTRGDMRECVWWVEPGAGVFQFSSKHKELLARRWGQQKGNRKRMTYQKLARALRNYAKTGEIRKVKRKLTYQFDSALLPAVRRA

ATCAGC
binding signal (FLI1): 1.03 fold enrichment (6-mer frequency, TF over GST control)
binding signal (ELK1): 1.08 fold enrichment (6-mer frequency, TF over GST control)
binding signal (ELF1): 1.01 fold enrichment (6-mer frequency, TF over GST control)
binding signal (EHF): 1.02 fold enrichment (6-mer frequency, TF over GST control)
binding signal (SPIB): 1.02 fold enrichment (6-mer frequency, TF over GST control)
binding signal (ELK3): 1.03 fold enrichment (6-mer frequency, TF over GST control)

TCTAGG
binding signal (FLI1): 1.12 fold enrichment (6-mer frequency, TF over GST control)
binding signal (GABPA): 1.1 fold enrichment (6-mer frequency, TF over GST control)
binding signal (ERG): 1.02 fold enrichment (6-mer frequency, TF over GST control)
binding signal (ELF1): 1.05 fold enrichment (6-mer frequency, TF over GST control)
binding signal (SPIB): 1.11 fold enrichment (6-mer frequency, TF over GST control)
binding signal (ELK3): 1.07 fold enrichment (6-mer frequency, TF over GST control)

ACATCG
binding signal (FLI1): 1.03 fold enrichment (6-mer frequency, TF over GST control)
binding signal (ELK1): 1.01 fold enrichment (6-mer frequency, TF over GST control)
binding signal (ELF1): 1.06 fold enrichment (6-mer frequency, TF over GST control)
binding signal (EHF): 1.15 fold enrichment (6-mer frequency, TF over GST control)
binding signal (SPI1): 1.03 fold enrichment (6-mer frequency, TF over GST control)
binding signal (SPIB): 1.1 fold enrichment (6-mer frequency, TF over GST control)
binding signal (ELK3): 1.09 fold enrichment (6-mer frequency, TF over GST control)

TTTAGT
binding signal (FLI1): 1.13 fold enrichment (6-mer frequency, TF over GST control)
binding signal (GABPA): 1.11 fold enrichment (6-mer frequency, TF over GST control)
binding signal (ELF1): 1.11 fold enrichment (6-mer frequency, TF over GST control)
binding signal (SPI1): 1.07 fold enrichment (6-mer frequency, TF over GST control)
binding signal (SPIB): 1.12 fold enrichment (6-mer frequency, TF over GST control)
binding signal (ELK3): 1.11 fold enrichment (6-mer frequency, TF over GST control)

TCATTA
binding signal (FLI1): 1.12 fold enrichment (6-mer frequency, TF over GST control)
binding signal (GABPA): 1.07 fold enrichment (6-mer frequency, TF over GST control)
binding signal (ERG): 1.06 fold enrichment (6-mer frequency, TF over GST control)
binding signal (ELF1): 1.16 fold enrichment (6-mer frequency, TF over GST control)
binding signal (EHF): 1.09 fold enrichment (6-mer frequency, TF over GST control)
binding signal (SPI1): 1.12 fold enrichment (6-mer frequency, TF over GST control)
binding signal (SPIB): 1.16 fold enrichment (6-mer frequency, TF over GST control)

GGGTTT
binding signal (FLI1): 1.17 fold enrichment (6-mer frequency, TF over GST control)
binding signal (GABPA): 1.1 fold enrichment (6-mer frequency, TF over GST control)
binding signal (ERG): 1.1 fold enrichment (6-mer frequency, TF over GST control)
binding signal (ELF1): 1.1 fold enrichment (6-mer frequency, TF over GST control)
binding signal (EHF): 1.11 fold enrichment (6-mer frequency, TF over GST control)
binding signal (SPI1): 1.05 fold enrichment (6-mer frequency, TF over GST control)
binding signal (SPIB): 1.05 fold enrichment (6-mer frequency, TF over GST control)
binding signal (ELK3): 1.03 fold enrichment (6-mer frequency, TF over GST control)

GAAAGA
binding signal (FLI1): 1.01 fold enrichment (6-mer frequency, TF over GST control)
binding signal (ERG): 1.02 fold enrichment (6-mer frequency, TF over GST control)
binding signal (ELF1): 1.08 fold enrichment (6-mer frequency, TF over GST control)
binding signal (EHF): 1.01 fold enrichment (6-mer frequency, TF over GST control)
binding signal (SPI1): 1.14 fold enrichment (6-mer frequency, TF over GST control)
binding signal (SPIB): 1.02 fold enrichment (6-mer frequency, TF over GST control)
